Experimental data published in PubChem BioAssay AID485364 (National Center for Advancing Translational Sciences (NCATS), 2010).
Screen size: about 360,000 compounds; about 11,000 (3.1%) were called active. Entries that show only a call come without a potency. Roughly 4% stayed inconclusive and do not appear here. The call rests on the fitted dose curve; in most records, active means well fitted inhibition curve with a large enough effect; inconclusive means small, poorly fitted or top-dose-only effect; inactive means no such curve, though single readings can be large or run the other way. For the sample, actives were picked, then their nearest neighbours and some compounds at random.

These compounds were tested against Schistosoma mansoni thioredoxin glutathione reductase (TGR) (UniProt Q962Y6) (assay: qHTS Assay for the Inhibitors of Schistosoma Mansoni Peroxiredoxins). Conditions: purified TGR, DTNB reduction, TNB absorbance 405 nm; series mostly up to 114 µM.
Outline: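 TGR 20 nM + NADPH 100 uM (dispensed conc.), cpd preinc 15 min RT; start with NADPH (500 uM addition) then DTNB (15 mM addition). Kinetic TNB absorbance, 405 nm filter. Four-parameter Hill fit across titration.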
Further: nearly all actives have a fitted effect of over 60% in size.
Potency means the concentration at half of the fitted maximal effect.

Structure (SMILES) | Potency
COc1cccc2c1CCC(NC(C)=O)C2=O (stereo not drawn) | inactive
Cc1ccn2c(Nc3ccc4c(c3)OCCO4)c(-c3ccc(C)s3)nc2c1 | inactive
COc1cccc(NC(=O)CSC2=Nc3ccccc3C3=NC(CC(=O)NC4CCCCC4)C(=O)N23)c1 (stereo not drawn) | inactive
COc1ccccc1CNCc1ccc(C(=O)O)s1 | inactive
COC(=O)c1nc(NC(=O)c2ccc(F)cc2)n[nH]1 | 28.2 µM (active)
Cc1c(Cl)cccc1NC(=O)c1noc2c1CCCC2 | inactive
COc1cc(NC(=O)CN2CCN(S(=O)(=O)c3ccc(Br)cc3)CC2)cc(OC)c1 | inactive
CCOc1ccc(NC(=O)c2cnn(-c3ccccc3)c2-n2cccc2)cc1 | inactive
O=C(NC1CCCCC1)c1ccc2c(c1)N(Cc1ccc(Cl)cc1)C(=O)c1ccccc1S2=O (stereo not drawn) | inactive
CCOc1ccc(C(C)=O)cc1COC(=O)c1cnc(Cl)c(Cl)c1 | inactive
Cc1ccc(COC(=O)CN2C(=O)NC3(CCCC3)C2=O)cc1 | inactive
COc1ccccc1OCC(=O)Nc1ccccc1C(=O)NC1CC1 | inactive
Cc1ccccc1-c1nc(CS(=O)(=O)CC(=O)Nc2cc(Cl)cc(Cl)c2)c(C)o1 | inactive
Cc1ccc(Nc2c(-c3ccc(N(C)C)cc3)nc3nc[nH]n23)cc1 | inactive
O=C(NCC(c1cccnc1)N1CCc2ccccc21)c1cccc(C(F)(F)F)c1 (stereo not drawn) | inactive
Cn1c(SCC(=O)N2CCCC2)nnc1-c1cccs1 | inactive
CCCN(C(=O)Cn1ncc2c([nH]c3ccc(C)cc32)c1=O)c1ccccc1C | inactive
Cc1ccccc1C(CC(=O)c1cccs1)C(C#N)C#N (stereo not drawn) | 3.16 µM (active)
COc1cccc(NC(=O)CN2CCN(CC(=O)Nc3ccccc3Cl)CC2)c1 | inactive
O=C(O)CCS(=O)(=O)c1ccc(-c2ccccc2)cc1 | inactive
Cc1cc(Br)ccc1NC(=O)Cn1cnc2sc(C)c(S(=O)(=O)N3CCN(C)CC3)c2c1=O | inactive
O=C(CN1CCN(S(=O)(=O)c2cc(Cl)ccc2Cl)CC1)c1ccc(O)c(O)c1 | 17.8 µM (active)
CCn1c(SCC(=O)Nc2cc(C)c(Cl)cc2OC)nnc1-c1ccco1 | inactive
Cc1noc(/C=C/N(C)C)c1S(=O)(=O)N1CCCC(C(=O)Nc2cccc(F)c2)C1 (stereo not drawn) | inactive
CC(=O)c1ccc(OC(NC(=O)Cc2ccccc2)C(Cl)(Cl)Cl)cc1 (stereo not drawn) | 22.4 µM (active)

Structure (SMILES) | Potency
O=S(=O)(c1ccc(SCc2ccccc2)nc1)N1CCCCCC1 | inactive
CCOC(=O)Nc1ccc2c(c1)N(C(=O)CCCl)c1ccccc1[S@]2=O | 14.1 µM (active)
CC(=O)c1ccc(NC(=O)c2nc3nc(C)cc(C(F)F)n3n2)cc1 | inactive
COC(=O)c1ccc(CN2CCN(CCCc3ccccc3)C(CCO)C2)cc1 (stereo not drawn) | inactive
O=C(NC1CC(=O)N(c2ccccc2)C1)c1ccco1 (stereo not drawn) | inactive
Cc1ccc(SC(CC(=O)c2ccc(C(C)(C)C)cc2)C(=O)O)cc1 (stereo not drawn) | 2 µM (active)
COc1ccc(-c2cn(-c3ccc(C)cc3)c(=O)n2CC(=O)Nc2ccc(OC)c(OC)c2)cc1 | inactive
Cn1cncc1COC(=O)c1ccc(Cl)cc1 | inactive
Cc1ccc2c(c1)-c1c(cnn1CC(=O)Nc1ccccc1C#N)CO2 | inactive
CSc1nn(Cc2cccc(C)c2)c(N)c1S(=O)(=O)c1ccccc1 | inactive
Cc1ccc(C)c(-n2c(SCC(=O)O)nc3sc4c(c3c2=O)CCCC4)c1 | inactive
CCc1ccc(Nc2nn3c(=O)c4cc5c(cc4nc3s2)OCO5)cc1 | inactive
CCc1cccc(NC(=O)c2cnc(N3CCOCC3)c3ccccc23)c1 | inactive
O=C(C1=C[C@H](c2coc3ccccc3c2=O)C[C@H](OCc2ccc(CO)cc2)O1)N1CCN(Cc2ccccc2)CC1 | inactive
COc1ccccc1N1CCN(CC(=O)NC(=O)NCc2ccco2)CC1 | inactive
COc1ccc(C2=NC(c3ccncc3)=Nc3ccc(Br)cc3N2)cc1 | inactive
Cc1ccccc1NC(=O)c1c(NC(=O)c2ccccc2F)sc2c1CCC(C)C2 (stereo not drawn) | inactive
Cc1ccc(C)c(CNC(=O)c2cc3ccccn3n2)c1 | inactive
CC1CCC(N2CC(=O)N(CCC3=CCCCC3)C(c3ccc(F)cc3)C2=O)CC1 (stereo not drawn) | inactive
Cc1[nH]c2ccccc2c1C(c1ccccc1)c1cccs1 (stereo not drawn) | inactive
COc1cc2c(cc1OC)C(COc1ccc(F)cc1)N(C(=O)c1ccccc1F)CC2 (stereo not drawn) | inactive
CCCNC(=O)NCc1ccc(N2CCCC2=O)cc1 | inactive
Cc1ccc(N2C(=O)C3C4C=CC(CC4)C3C2=O)cc1Br (stereo not drawn) | inactive
COc1ccc(Br)c2c1C(=O)CC2 | 35.5 µM (active)
CCCCCn1c(=O)[nH]c2cc(C(=O)Nc3cc(C)cc(C)c3)ccc2c1=O | inactive

Structure (SMILES) | Potency
Cc1ccc(-c2cn3c(n2)sc2cc(C(=O)NCc4cccs4)ccc23)c(C)c1 | inactive
COc1ccc(/C=C/C(=O)NC(=S)N2CCCC(C(N)=O)C2)cc1 (stereo not drawn) | inactive
CC(C)(C)OC(=O)N1CCC(c2c(C(=O)N3CCc4ccccc4C3)cnn2-c2ccc(F)cc2)CC1 | inactive
COc1cc(OC)cc(-c2nc3nc(C)c(CCC(=O)Nc4ccc(C)cc4)c(C)n3n2)c1 | inactive
Cc1ccc(Nc2nnc(-c3ccc(C)c(S(=O)(=O)N4CCCCC4)c3)c3ccccc23)cc1 | inactive
CCOc1ccccc1NC(=O)c1ccc2c(c1)CCN2S(=O)(=O)c1ccc(C)cc1 | inactive
Cc1ccc(SCC(=O)Nc2ccc3oc(-c4ccccc4F)nc3c2)cc1 | inactive
NC(=O)C1(N2CCCCC2)CCN(C2CC(=O)N(Cc3ccc(N4CCCC4=O)cc3)C2=O)CC1 (stereo not drawn) | 25.1 µM (active)
Cc1ccc(N2C(=O)C3C4C=CC(CC4)C3C2=O)cc1Cl (stereo not drawn) | 25.1 µM (active)
Cc1ccc(S(=O)(=O)NCC(C)NS(C)(=O)=O)cc1 (stereo not drawn) | inactive
Cn1cnc([N+](=O)[O-])c1Sc1n[nH]c(N)n1 | 10 µM (active)
O=C(CSc1nnc(-c2cccs2)n1Cc1ccco1)c1ccc2c(c1)OCO2 | inactive
NC(=O)c1c(NC(=O)CSc2nnc(-c3ccco3)n2N)sc2c1CCCC2 | 11.2 µM (active)
CCOC(=O)c1c(NC(=O)CSc2nnc(CN3CCOCC3)n2C)sc2c1CCCC2 | inactive
O=C(NCc1ccco1)/C(=C/c1ccco1)NC(=O)c1ccccc1 | 39.8 µM (active)
CC1Cc2cc(S(=O)(=O)CCC(=O)Nc3ccc(F)c(Cl)c3)ccc2N1C(=O)C1CC1 (stereo not drawn) | inactive
COc1ccc(-c2ccc(CCC(=O)O)n2-c2ccc(O)cc2)cc1 | 39.8 µM (active)
Cc1cc(C)n2nc(SCC(N)=O)nc2n1 | inactive
Cc1csc2nc(COc3ccc(NC(=O)COc4ccccc4)cc3)cc(=O)n12 | inactive
Cc1ccccc1NC(=O)c1cc2c([nH]c1=O)CC(C)(C)CC2=O | inactive
C/C=C(\C)C(=O)N1CC2(CC(c3cccc(NC(=O)CCCCC)c3)=NO2)C[C@@H]1C(N)=O (stereo partly drawn) | inactive
CCOc1ccccc1CNC(=O)C1CCCN(S(=O)(=O)c2ccc3c(ccn3C)c2)C1 (stereo not drawn) | inactive
CCS(=O)(=O)N1CCc2cc(C(=O)N3CCN(c4ccccc4OC)CC3)ccc21 | inactive
Cc1oc(C)c2c(=O)cc(-c3ccc4c(c3)OCO4)cc(OC(=O)c3ccc(Cl)cc3)c12 | inactive
Cc1cc(C)c(NC(=O)CN2C(=O)c3cccnc3Oc3ccc(Cl)cc32)c(C)c1 | inactive

Structure (SMILES) | Potency
CCc1ccc(NC(=O)CSc2nnc(-c3cnccn3)n2Cc2ccco2)cc1 | 39.8 µM (active)
COc1ccc(-c2onc3ccc(C(C)=O)cc23)cc1 | inactive
CCOc1ccc(C2CC(=O)c3c([nH]c(C(=O)OCc4ccccc4)c3C)C2)cc1 (stereo not drawn) | inactive
COc1ccc(N2CCN(S(=O)(=O)CCNC(=O)C(c3ccccc3)c3ccccc3)CC2)cc1 | inactive
O=c1cc(CCl)nc2scc(-c3ccccc3)n12 | 17.8 µM (active)
Cc1ccc(S(=O)(=O)N(Cc2nc(-c3ccc(Cl)cc3)no2)C2CCCCC2)cc1 | inactive
Cc1ccc(Sc2cc(C(=O)c3ccccc3C(=O)O)ccc2[N+](=O)[O-])cc1 | inactive
Cc1ccccc1-c1nc2cc(NC(=O)c3cccc(OCCC(C)C)c3)ccc2o1 | inactive
COc1cccc(-c2nc(S(=O)(=O)c3ccc(C)cc3)c(NCc3ccccc3)o2)c1 | 44.7 µM (active)
Cc1ccc(-n2ncc(C(=O)N(C)Cc3ccccc3)c2-n2cccc2)cc1 | inactive
O=C(CSc1cccc2cccnc12)N/N=C/c1cccnc1 | inactive
O=C(Nc1ccc2nc(SCC(=O)N3CCCc4ccccc43)sc2c1)c1ccc(Cl)cc1 | inactive
COc1ccc(OC)c(-n2nnc(-c3nc(-c4cc(OC)c(OC)c(OC)c4)no3)c2C)c1 | inactive
O=C(c1ccco1)n1nc(-c2ccc(Cl)cc2)nc1NCc1ccccc1 | inactive
CCn1c(SCC(=O)Nc2nccs2)nnc1-c1ccco1 | inactive
C/C=C(/C)C(=O)Nc1cccc(C2=NOC3(C2)C[C@@H](C(N)=O)N(C(=O)C2(C)CC2)C3)c1 (stereo partly drawn) | inactive
CC(=O)CCS(=O)(=O)c1ccc(C)c(C)c1 | 50.1 µM (active)
COc1ccccc1NC(=O)c1c(Br)cnn1C | inactive
Cc1nnc(NCc2ccccc2)c2c1nnn2Cc1ccc(F)cc1 | inactive
COc1ccc(C(=O)NCCNc2ccc([N+](=O)[O-])cn2)cc1 | inactive
O=C(/C=C/c1ccco1)NC(=S)Nc1ccccc1Br | 35.5 µM (active)
CC(C)(C)NC(=O)NCc1ccco1 | inactive
Cc1ccc(-c2onc(C)c2C)cc1S(=O)(=O)Nc1ccccn1 | inactive
